Here are results for 10 compounds from PubChem BioAssay (Tox21).

Test [1] is described as follows: Caspase-3/7 induction in HepG2 cells by small molecules, qHTS assay (AID 1346978). Note: nearly all actives have a fitted effect of over 15% in size. Conditions: HepG2 caspase-3/7 activation, Caspase-Glo luminescence, 17 h; series mostly up to 92.4 µM. The method, boiled down:
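Wild-type HepG2 cells, 2,000/well, settled 5 hr at 37 C and 5% CO2, then compound-treated for 17 hr; caspase-3/7 activity read by luminescent Caspase-Glo 3/7 after 30 min at room temperature.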
A general note: Quantitative high-throughput screening tests each substance at several concentrations.

Test [2] in a line: Caspase-3/7 induction in CHO-K1 cells by small molecules, qHTS cell viability counter screen (AID 1346979). Note: nearly all actives have a fitted effect of over 35% in size. Conditions: CellTiter-Fluor fluorescence, 17 h; series mostly up to 92.4 µM. The method, boiled down:
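CellTiter-Fluor viability check, qHTS format: wild-type CHO-K1, 16hr compound treatment, 1hr reagent incubation, fluorescence read.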

Test [3] in a line: Caspase-3/7 induction in CHO-K1 cells by small molecules, qHTS assay (AID 1346980). Note: nearly all actives have a fitted effect of over 15% in size. The settings on record: CHO-K1 caspase-3/7 induction, Caspase-Glo luminescence, 17 h; series mostly up to 92.4 µM. The method, boiled down:
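Wild-type CHO-K1 cells exposed to compounds for 17hr at 37 C, 5% CO2. Caspase-3/7 activity then measured by Caspase-Glo 3/7 luminescence after 30min at room temperature.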

The target of test [4] is Nuclear receptor subfamily 1 group I member 2 (Homo sapiens) (UniProt O75469). Nature of the test: Human pregnane X receptor (PXR) small molecule agonists, qHTS assay (AID 1346982). Note: nearly all actives have a fitted effect of over 35% in size. The settings on record: PXR-Luc HepG2, CYP3A4 luciferase reporter, 24 h; series mostly up to 92.4 µM. The method in brief:
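Luciferase signal from ONE-Glo (30 min, room temperature) measured activation of hPXR-driven CYP3A4 reporter expression in PXR-Luc HepG2 cells treated with compounds for 24 hr at 37 C.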

Test [5] addresses Acetylcholinesterase (Homo sapiens) (UniProt P22303). Nature of the test: Acetylcholinesterase (AChE) small molecule antagonists: enzyme-based qHTS assay (AID 1347397; calls by dose curve; note: nearly all actives have a fitted effect of over 55% in size). Conditions: Potency: AChE enzyme activity inhibition; series mostly up to 115 µM. The method, boiled down: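 Enzyme inhibition was scored from DTNB-detected thiocholine formed by recombinant human AChE acting on acetylthiocholine. The 30 min compound preincubation and 10 min substrate reaction were both run at room temperature, with DMSO as vehicle control.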

Test [6] shares this target. Nature of the test: Acetylcholinesterase (AChE) small molecule antagonists: fluorescence cell-based qHTS assay (AID 1347398; calls by dose curve; note: nearly all actives have a fitted effect of over 50% in size; note: potency is the fitted concentration of half-maximal effect). The settings on record: SH-SY5Y cells; Potency: AChE activity; series mostly up to 115 µM. The method in brief: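 Endogenous acetylcholinesterase of SH-SY5Y neuroblastoma cells is measured in situ. After overnight attachment and 30 min compound exposure, cells receive acetylthiocholine and Thiolite Green; fluorescence is read after 40 min at room temperature.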

The target in test [7] is Cytochrome P450 2D6 (Homo sapiens) (UniProt P10635). Nature of the test: Cytochrome P450 Family 2 Subfamily D Member 6 (CYP2D6) small molecule antagonists: luciferase reporter qHTS assay (AID 1671196). Note: nearly all actives have a fitted effect of over 50% in size. Note: potency is the fitted concentration of half-maximal effect. The settings on record: P450-Glo CYP2D6 enzyme assay, luciferin luminescence, 1 h; series mostly up to 115 µM. The method in brief:
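Read-out is luminescence from luciferin formed by CYP2D6 turnover of a proluciferin substrate, recorded as relative luminescence units. Reactions ran 1 h at room temperature after NADPH regeneration solution was added.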
(In general: In a reporter assay the amount or activity of a reporter protein is the signal.)

Test [8] concerns the target Cytochrome P450 2C19 (Homo sapiens) (UniProt P33261). Nature of the test: Cytochrome P450 Family 2 Subfamily C Member 19 (CYP2C19) small molecule antagonists: luciferase reporter qHTS assay (AID 1671197). Note: nearly all actives have a fitted effect of over 65% in size. Note: potency is the fitted concentration of half-maximal effect. Conditions: P450-Glo CYP2C19 enzyme, luciferin luminescence, 1 h; series mostly up to 115 µM. The method in brief:
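First, compounds are pinned into enzyme-substrate mix and held 10 min at room temperature. Second, NADPH regeneration solution is added and plates incubate 1 h at 37C. Third, detection reagent is added and luminescence read after 20 min.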

Test [9] addresses Cytochrome P450 2C9 (Homo sapiens) (UniProt P11712). Nature of the test: Cytochrome P450 Family 2 Subfamily C Member 9 (CYP2C9) small molecule antagonists: luciferase reporter qHTS assay (AID 1671198). Note: nearly all actives have a fitted effect of over 50% in size. Note: potency is the fitted concentration of half-maximal effect. The settings on record: P450-Glo CYP2C9 enzyme assay, luciferin luminescence; series mostly up to 115 µM. The method in brief: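 P450-Glo proluciferin substrate with CYP2C9 enzyme; 10 min RT preincubation, then NADPH regeneration 1 h at 37C; luciferin detection reagent 20 min RT, luminescence in relative luminescence units.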

The target in test [10] is Cytochrome P450 1A2 (Homo sapiens) (UniProt P05177). Nature of the test: Cytochrome P450 Family 1 Subfamily A Member 2 (CYP1A2) small molecule antagonists: luciferase reporter qHTS assay (AID 1671199). Note: nearly all actives have a fitted effect of over 50% in size. Note: potency is the fitted concentration of half-maximal effect. Conditions: P450-Glo CYP1A2 enzyme, luciferin luminescence, 1 h; series mostly up to 115 µM. The method, boiled down: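 P450-Glo CYP1A2, 1536-well qHTS: enzyme/proluciferin substrate + cpd (DMSO), 10 min RT; NADPH regen, 1 h RT; detection reagent, 20 min; luminescence, RLU.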
Sequence of Cytochrome P450 1A2 (Homo sapiens) (P05177 whole entry, looked up): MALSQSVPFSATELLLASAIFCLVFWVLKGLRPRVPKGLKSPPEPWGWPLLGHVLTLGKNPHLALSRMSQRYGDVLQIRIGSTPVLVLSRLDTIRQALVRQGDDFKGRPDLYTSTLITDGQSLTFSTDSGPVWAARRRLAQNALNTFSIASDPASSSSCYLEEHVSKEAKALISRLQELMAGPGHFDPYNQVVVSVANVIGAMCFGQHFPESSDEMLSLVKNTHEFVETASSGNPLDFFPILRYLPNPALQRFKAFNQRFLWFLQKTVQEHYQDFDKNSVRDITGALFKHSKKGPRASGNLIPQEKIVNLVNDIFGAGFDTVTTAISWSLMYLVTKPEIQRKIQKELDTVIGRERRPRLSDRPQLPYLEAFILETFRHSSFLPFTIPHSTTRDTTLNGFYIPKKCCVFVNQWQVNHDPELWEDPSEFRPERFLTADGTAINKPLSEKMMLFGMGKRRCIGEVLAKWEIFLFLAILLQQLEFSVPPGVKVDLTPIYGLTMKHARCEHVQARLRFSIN

For test [11], the target named is Voltage-gated inwardly rectifying potassium channel KCNH2 (Homo sapiens) (UniProt Q12809). Nature of the test: Human Ether-a-go-go-Related Gene (hERG) channel small molecule antagonists: fluorescence cell-based qHTS assay (AID 1671200). Conditions: hERG-U2OS cells, FluxOR thallium flux fluorescence; series mostly up to 76.8 µM. The method, boiled down:
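Kinetic two-minute fluorescence traces, sampled at 1 s, were collected following thallium stimulus of U2OS cells (1000 per well) that had been cultured overnight at 37 C and loaded with FluxOR II.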
For orientation: hERG is a cardiac potassium channel; its block is linked to QT prolongation.

For test [12], the target named is Cytochrome P450 3A4 (Homo sapiens) (UniProt P08684). Nature of the test: Cytochrome P450 Family 3 Subfamily A Member 4 (CYP3A4) small molecule antagonists: luciferase reporter qHTS assay (AID 1671201). Note: nearly all actives have a fitted effect of over 50% in size. Conditions: P450-Glo CYP3A4 enzyme, luciferin luminescence, 1 h; series mostly up to 115 µM. The method, boiled down: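 Proluciferin-to-luciferin conversion by CYP3A4, NADPH-regenerated, 1 h RT; luminescence read as RLU. Ketoconazole as control.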
Sequence of Cytochrome P450 3A4 (Homo sapiens) (P08684 whole entry, looked up): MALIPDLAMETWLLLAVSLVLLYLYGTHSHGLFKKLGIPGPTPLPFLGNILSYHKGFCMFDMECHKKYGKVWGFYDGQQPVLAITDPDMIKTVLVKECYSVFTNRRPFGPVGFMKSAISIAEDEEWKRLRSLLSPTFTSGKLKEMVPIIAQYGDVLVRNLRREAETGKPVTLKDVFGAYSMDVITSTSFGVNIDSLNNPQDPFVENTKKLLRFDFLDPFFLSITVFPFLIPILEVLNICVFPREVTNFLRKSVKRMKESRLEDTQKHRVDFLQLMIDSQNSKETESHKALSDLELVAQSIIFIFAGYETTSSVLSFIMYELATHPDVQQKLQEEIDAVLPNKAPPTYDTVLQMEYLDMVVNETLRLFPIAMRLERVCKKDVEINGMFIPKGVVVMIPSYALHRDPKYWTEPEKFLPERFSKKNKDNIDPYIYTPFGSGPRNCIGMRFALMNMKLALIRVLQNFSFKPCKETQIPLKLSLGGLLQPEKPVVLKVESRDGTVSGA

Molecules are shown by their SMILES. Several values for one entry are separate records, joined by “and”; a condition that tells them apart may be missing. Identical values can stand only once. Results filed as inconclusive are left out. Some compounds were tested as several samples or in several runs, with calls that do not always agree. Activity calls are given as the source filed them. Unless noted, calls come from the whole dose curve; as a rule, active = well fitted curve in the direction sought with a large enough effect in the repeat runs; inconclusive = weak or mixed curves; inactive = no such curve, though single readings can be large; an effect the other way counts as inactive or inconclusive.
% is set by controls: 0 for no effect and ±100 for the full control effect.

Sequence of Cytochrome P450 2D6 (Homo sapiens) (P10635 whole entry, looked up): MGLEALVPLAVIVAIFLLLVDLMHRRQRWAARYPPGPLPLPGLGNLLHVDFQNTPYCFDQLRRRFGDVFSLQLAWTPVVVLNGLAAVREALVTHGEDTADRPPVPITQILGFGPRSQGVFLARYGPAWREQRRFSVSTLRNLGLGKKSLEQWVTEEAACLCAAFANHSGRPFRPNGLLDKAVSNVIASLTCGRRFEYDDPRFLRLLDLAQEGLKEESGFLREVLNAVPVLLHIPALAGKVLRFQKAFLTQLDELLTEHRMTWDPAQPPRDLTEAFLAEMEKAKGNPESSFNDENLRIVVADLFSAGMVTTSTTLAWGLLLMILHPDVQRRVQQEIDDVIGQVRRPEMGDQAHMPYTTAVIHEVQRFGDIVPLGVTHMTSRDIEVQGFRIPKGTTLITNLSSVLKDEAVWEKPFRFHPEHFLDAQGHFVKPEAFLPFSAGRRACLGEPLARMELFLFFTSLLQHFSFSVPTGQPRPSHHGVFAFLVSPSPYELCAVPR
Sequence of Acetylcholinesterase (Homo sapiens) (P22303 whole entry, looked up): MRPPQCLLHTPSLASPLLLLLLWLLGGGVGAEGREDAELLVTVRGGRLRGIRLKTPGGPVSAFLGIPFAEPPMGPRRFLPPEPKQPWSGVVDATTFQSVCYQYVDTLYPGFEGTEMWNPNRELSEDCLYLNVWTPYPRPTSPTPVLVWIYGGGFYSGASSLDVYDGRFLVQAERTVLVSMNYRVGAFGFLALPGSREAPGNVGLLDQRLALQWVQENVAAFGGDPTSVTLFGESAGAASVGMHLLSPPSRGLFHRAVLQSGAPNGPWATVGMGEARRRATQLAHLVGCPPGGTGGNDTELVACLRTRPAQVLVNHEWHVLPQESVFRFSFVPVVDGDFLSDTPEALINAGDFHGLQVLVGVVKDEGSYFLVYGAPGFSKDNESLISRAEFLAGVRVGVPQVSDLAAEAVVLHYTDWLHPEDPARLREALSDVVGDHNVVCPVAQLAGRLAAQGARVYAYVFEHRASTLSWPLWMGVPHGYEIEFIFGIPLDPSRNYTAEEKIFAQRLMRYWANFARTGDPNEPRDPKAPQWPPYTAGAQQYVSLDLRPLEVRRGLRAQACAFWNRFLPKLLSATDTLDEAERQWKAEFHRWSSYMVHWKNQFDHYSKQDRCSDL
Sequence of Nuclear receptor subfamily 1 group I member 2 (Homo sapiens) (O75469 whole entry, looked up): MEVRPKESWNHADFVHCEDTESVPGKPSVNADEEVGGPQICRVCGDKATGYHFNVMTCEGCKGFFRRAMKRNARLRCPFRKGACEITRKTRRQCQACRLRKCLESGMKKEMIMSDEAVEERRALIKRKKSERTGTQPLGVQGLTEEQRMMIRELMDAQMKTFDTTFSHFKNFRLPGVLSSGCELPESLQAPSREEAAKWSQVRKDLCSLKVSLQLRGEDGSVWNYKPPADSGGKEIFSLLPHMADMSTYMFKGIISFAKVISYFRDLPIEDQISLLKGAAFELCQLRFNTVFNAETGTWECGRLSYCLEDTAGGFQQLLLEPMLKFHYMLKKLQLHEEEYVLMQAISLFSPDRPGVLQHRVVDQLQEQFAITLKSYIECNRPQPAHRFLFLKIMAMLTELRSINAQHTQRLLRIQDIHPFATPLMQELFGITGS
Sequence of Cytochrome P450 2C9 (Homo sapiens) (P11712 whole entry, looked up): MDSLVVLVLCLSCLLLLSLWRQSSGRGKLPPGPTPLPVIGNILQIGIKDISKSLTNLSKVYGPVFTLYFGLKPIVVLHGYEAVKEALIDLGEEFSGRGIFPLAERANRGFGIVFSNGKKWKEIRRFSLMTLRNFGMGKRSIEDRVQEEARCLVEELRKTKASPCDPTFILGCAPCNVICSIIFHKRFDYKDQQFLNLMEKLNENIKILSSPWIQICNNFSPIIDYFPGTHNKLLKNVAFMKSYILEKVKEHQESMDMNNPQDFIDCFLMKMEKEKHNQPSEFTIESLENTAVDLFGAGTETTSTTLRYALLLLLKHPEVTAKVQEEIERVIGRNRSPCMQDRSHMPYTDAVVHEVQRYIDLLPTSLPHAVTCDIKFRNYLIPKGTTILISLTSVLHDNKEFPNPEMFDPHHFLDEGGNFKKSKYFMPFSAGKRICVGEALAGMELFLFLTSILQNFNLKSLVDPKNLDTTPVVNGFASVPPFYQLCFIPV
Sequence of Voltage-gated inwardly rectifying potassium channel KCNH2 (Homo sapiens) (Q12809 whole entry, looked up): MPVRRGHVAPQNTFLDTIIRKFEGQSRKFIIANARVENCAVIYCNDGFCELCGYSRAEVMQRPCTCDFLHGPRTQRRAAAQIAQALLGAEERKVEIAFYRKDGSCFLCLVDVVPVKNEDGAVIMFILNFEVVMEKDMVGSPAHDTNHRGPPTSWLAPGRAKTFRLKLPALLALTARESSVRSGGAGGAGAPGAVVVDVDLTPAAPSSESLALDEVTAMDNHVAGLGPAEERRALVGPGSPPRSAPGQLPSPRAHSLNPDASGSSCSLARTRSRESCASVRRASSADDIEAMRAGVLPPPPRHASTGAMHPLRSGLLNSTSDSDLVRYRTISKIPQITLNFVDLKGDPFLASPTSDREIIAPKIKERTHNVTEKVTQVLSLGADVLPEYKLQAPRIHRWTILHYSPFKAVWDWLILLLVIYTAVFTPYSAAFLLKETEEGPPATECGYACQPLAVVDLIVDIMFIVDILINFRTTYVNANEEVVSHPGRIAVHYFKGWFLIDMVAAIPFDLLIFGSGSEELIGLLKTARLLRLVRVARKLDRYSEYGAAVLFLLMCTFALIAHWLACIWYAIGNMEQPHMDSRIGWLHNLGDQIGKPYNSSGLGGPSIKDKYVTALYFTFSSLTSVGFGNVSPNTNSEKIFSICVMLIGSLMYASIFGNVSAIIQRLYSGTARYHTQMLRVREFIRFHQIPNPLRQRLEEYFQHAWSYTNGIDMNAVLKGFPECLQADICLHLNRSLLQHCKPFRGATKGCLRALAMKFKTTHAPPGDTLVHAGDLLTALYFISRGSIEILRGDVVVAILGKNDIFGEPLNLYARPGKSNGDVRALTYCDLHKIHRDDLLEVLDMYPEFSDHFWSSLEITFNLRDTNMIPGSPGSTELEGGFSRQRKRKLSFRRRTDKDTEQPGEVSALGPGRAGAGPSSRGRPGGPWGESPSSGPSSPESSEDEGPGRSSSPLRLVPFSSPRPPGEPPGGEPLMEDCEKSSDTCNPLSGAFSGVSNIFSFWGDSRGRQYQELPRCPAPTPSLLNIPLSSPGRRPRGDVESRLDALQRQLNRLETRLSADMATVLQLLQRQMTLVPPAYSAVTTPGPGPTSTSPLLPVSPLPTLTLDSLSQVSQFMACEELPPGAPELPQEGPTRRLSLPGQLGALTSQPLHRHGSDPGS
Sequence of Cytochrome P450 2C19 (Homo sapiens) (P33261 whole entry, looked up): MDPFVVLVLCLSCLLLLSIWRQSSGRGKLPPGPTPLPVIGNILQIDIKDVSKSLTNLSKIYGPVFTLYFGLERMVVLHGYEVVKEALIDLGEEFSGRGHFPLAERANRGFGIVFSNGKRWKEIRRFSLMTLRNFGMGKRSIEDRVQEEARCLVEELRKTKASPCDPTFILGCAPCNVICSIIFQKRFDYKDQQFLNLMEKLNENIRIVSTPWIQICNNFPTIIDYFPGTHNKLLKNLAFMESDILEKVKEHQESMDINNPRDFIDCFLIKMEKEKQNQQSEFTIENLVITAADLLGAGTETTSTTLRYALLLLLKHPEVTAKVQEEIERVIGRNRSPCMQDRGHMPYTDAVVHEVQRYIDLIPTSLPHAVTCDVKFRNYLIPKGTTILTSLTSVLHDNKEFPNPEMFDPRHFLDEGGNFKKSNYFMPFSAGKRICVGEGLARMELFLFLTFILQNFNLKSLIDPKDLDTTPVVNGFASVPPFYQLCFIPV

As for `CCCn1cc[n+](C)c1`, the Potency result in test [1], in test [2], in test [3], in test [4], in test [5] and in test [6] was “inactive” each time. Besides, the Potency result in test [8], in test [9], in test [10], in test [11] and in test [12] was “inactive” in each case. The Potency in [7] was 80.4 µM (active) and inactive.
Consider `Nc1ccccc1`, for which the Potency result in [1], in test [2], in test [3], in test [4], in test [11] and in [12] was “inactive” each time. In addition, the Potency entry was “inactive and 64.5 µM (active)” in test [7]; 30.9 µM (active) and 36.3 µM (active) and inactive in [8]; “inactive and 40.7 µM (active)” in test [9]; 36.3 µM (active) and inactive and 27.5 µM (active) in test [10].
As to `CCCCn1cc[n+](C)c1`, the Potency result in [1], in [2], in test [3] and in test [11] was “inactive” each time.
As to `CCC[N+]1(C)CCCCC1`, the Potency entry in test [1], in test [2], in test [3], in test [4], in test [5] and in [6] was “inactive” each time. Besides, the Potency entry in test [7], in [8], in test [9], in test [10], in test [11] and in test [12] was “inactive” throughout.
On to `CCCCCCCCCCn1cc[n+](C)c1`, for which the Potency entry in [1], in [3] and in test [12] was “inactive” in each case. For the same compound, the Potency in test [6] is 35.7 µM (active) [middle of 6 runs]; in [8], 40.3 µM (active) and 3.26 µM (active) and inactive; in [9], 5.7 µM (active) and inactive and 32.6 µM (active); in test [10], 36 µM (active) and 32.6 µM (active).
Turning to `O=[N+]([O-])c1ccccc1O`, the Potency result in test [1], in [2], in [3], in test [4], in [5] and in test [6] was “inactive” each time. Besides, the Potency result in test [8], in test [9], in test [11] and in [12] was “inactive” each time. Moreover, in test [7], the Potency is 31.6 µM (active) and inactive.
Regarding `N#CS`, the Potency entry in test [1], in test [2], in test [3] and in test [11] was “inactive” in each case.
Turning to `O=C(O)CC(O)(CC(=O)O)C(=O)O`, the Potency result in test [1], in test [2], in test [3], in test [7] and in test [11] was “inactive” throughout.
Take `O=P1(N(CCCl)CCCl)NCCCO1` (stereo not given): the Potency entry in [1], in [2], in [3], in test [4], in [5] and in test [6] was “inactive” throughout. The Potency result in [7], in test [9], in test [10] and in test [11] was “inactive” each time. The Potency in test [8] is 71.8 µM (active) and inactive.
Take `O=S(=O)(O)O`: the Potency result in test [1], in test [2], in test [3] and in [11] was “inactive” each time.
